Inconclusive results are not listed. Unmarked numbers belong to inactive results. Calls of active or inactive are those of the source. Calls follow the shape of the dose curve; as a rule, active = well fitted cell-killing curve with a large enough effect in the repeat runs; inconclusive = weak or mixed curves, or effect the other way; inactive = no such curve, though single readings can be large or run the other way.
assay: qHTS assay for identifying genotoxic compounds that show differential cytotoxicity against isogenic chicken DT40 cell lines with known DNA damage response pathways - wild type cell line (AID 743012); conditions: DT40 wild type chicken cells viability, CellTiter-Glo, 40 h; series mostly up to 68.4 µM; activity change, negative = cytotoxicity: at the top concentration; also: nearly all actives have a fitted effect of over 60% in size
Text: U.S. Tox21 Program National Center for Advancing Translational Sciences [NCATS] NIH Chemical Genomics Center [NCGC] U.S. Environmental Protection Agency [EPA] National Institutes of Environmental Health Sciences [NIEHS] National Toxicology Program [NTP] U.S. Food and Drug Administration [FDA] Tox21 Assay Overview: DNA repair pathways play a critical role in cellular homeostasis by repairing DNA damage induced by endogenous processes and xenobiotics. Isogenic chicken DT40 cell lines deficient in different DNA repair pathways can be used to identify genotoxic compounds and aid in characterizing the nature of the DNA damage induced. Two DNA repair-deficient cell lines with disrupted genes, Rad54/Ku70 or Rev3, were used to screen the Tox21 10K compound library. Possible genotoxicity was based on the presence of a significant increase in cytotoxicity in one or more of the DNA repair-deficient cell lines compared to that observed in the parental DNA repair-proficient cell line. CellTiter Glo viability assay (Promega, Madison, WI) was used to measure cell viability in these cells after compound treatment. This assay includes the data from the wild type cell line.
Tox21 Assay Protocol Summary: 300 DT40 wild type cells in 5 uL/well were dispensed into white, solid-bottom 1536-well plates using a Multidrop Combi (ThermoFisher Scientific, Waltham, MA) dispenser. After the assay plates were incubated at 37 C/5% CO2 for approximately 0.5 hour, 23 nL of compounds dissolved in DMSO, positive controls or DMSO only was transferred into the assay plate by a pintool work station (Kalypsys, San Diego, CA). The assay plates were incubated at 37 C/5% CO2 for 40 hours. After 5 uL per well of CellTiter-Glo reagent was added into each well of the assay plates, the plates were incubated for 30 min at room temperature and the luminescence intensity of the plates was measured using a ViewLux (PerkinElmer, Shelton, CT) plate reader.
% is scaled to controls: 0 for no effect and ±100 for the full control effect; potency is read from the fitted curve at half-maximal effect.

Structure (SMILES) | activity change, negative = cytotoxicity | Potency
N=C(N)S(=O)O | 4.38% | 
CC(C)OC(=O)C(C(=O)OC(C)C)=C1SC=CS1 |  | 23.7 µM (active)
Cc1nc2ccc(Cl)cc2[nH]1 | -4.02% | 
CCCCCCC(=O)c1ccccc1 | -4.03% | 
COc1cc2nc(N3CCN(C(=O)C4CCCO4)CC3)nc(N)c2cc1OC (stereo not given) | 1.45% | 
O=C1c2ccccc2C(=O)N1CO | 13.8% [at 95 µM] | 
C/C=C(\C)C=O | -12.6% [at 95 µM] | 
CC(=O)OC/C=C(/C)CCC=C(C)C | 8.75% | 
O=C(O)CCCCCCCCCC(=O)O |  | 30.6 µM (active)
N=C(N)N1CCc2ccccc2C1 | 9.42% | 
CCCCCC(=O)CC | 15.7% [at 95 µM] | 
CCCCC(CC)COC(=O)CC#N (stereo not given) | -5.34% | 
CCCCCCCCOCCC#N | 0.735% | 
Cc1ccc2cccnc2c1 | 12.4% | 
C=CCCCCCCCCOC(C)=O | -4.79% | 
Cc1cc(C)c(C)c(C)c1 | -6.94% | 
CC(C)OCCO | 9.72% | 
O=C(OOC(=O)c1ccccc1)c1ccccc1 | 8.69% | 
O=Cc1ccc(C(=O)O)cc1 | -3.09% [at 95 µM] | 
CCN1CCN(C(=O)N[C@@H](C(=O)N[C@@H]2C(=O)N3C(C(=O)O)=C(CSc4nnnn4C)CS[C@H]23)c2ccc(O)cc2)C(=O)C1=O | 1.35% | 

Structure (SMILES) | activity change, negative = cytotoxicity | Potency
CC(=O)OCC(=O)[C@@]1(O)CC[C@H]2[C@@H]3CCC4=CC(=O)C=C[C@]4(C)[C@H]3[C@@H](O)C[C@@]21C | -19% | 
C=CC(=O)OCC[N+](C)(C)C | 12.4% [at 95 µM] | 
CC(C)CC(O)Cc1ccccc1 (stereo not given) | 1.83% | 
CC(CN1CC(=O)NC(=O)C1)N1CC(=O)NC(=O)C1 (stereo not given) |  | 4.22 µM (active)
CC/C=C\CCCCCCCCCCOC(C)=O | -6.38% | 
CC(=O)Nc1ccc(OCCOCCOc2ccc(NC(C)=O)cc2)cc1 | 2.86% | 
CNC(C)=O | 3.27% | 
C=CC(=O)OCCOCCOCC | 17% | 
COC(=O)c1c(C)cc(O)c(C)c1O |  | 61.1 µM (active)
CC(C)c1cc(C(C)C)cc(C(C)C)c1 | 21.9% | 
COc1cc(NS(=O)(=O)c2ccc(N)cc2)ncn1 | 14.5% [at 31.4 µM] | 
C[n+]1ccccc1/C=N/O | 11.5% [at 31.4 µM] | 
CN(C)CCCN(C)C | -5.84% [at 8.52 µM] | 
Cc1ccc(O)c(C(=O)c2ccccc2)c1 | 0.455% [at 95 µM] | 
CCOCCOCCOC(C)=O | 6.72% [at 95 µM] | 
COc1ccc(Cl)cc1C | 16.8% [at 95 µM] | 
O=C(O)CCC(=O)Nc1ccc(S(=O)(=O)Nc2nccs2)cc1 | 11.4% [at 31.4 µM] | 
C=CCN1CCc2nc(N)sc2CC1 | 8.45% | 
CC12CCCC=C1C(=O)OC2=O (stereo not given) | 0.634% | 
CN(C)CCc1c[nH]c2ccc(CS(=O)(=O)N3CCCC3)cc12 | 0.317% | 

Reference: PubChem BioAssay (Tox21)
